The nature of test [1]: Nuclear factor erythroid 2-related factor 2/antioxidant responsive element (Nrf2/ARE) small molecule agonists: qHTS cell viability counter screen in human keratinocytes (AID 1919968; active = well fitted curve in the direction sought with a large enough effect in the repeat runs; an effect the other way counts as inactive or inconclusive; note: nearly all actives have a fitted effect of over 55% in size). The essentials: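 Parallel cytotoxicity read: KeratinoSens HaCaT cells, compound treatment 23 h, viability by CellTiter-Fluor fluorescence 1 h post-reagent.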
The nature of test [2]: Nuclear factor erythroid 2-related factor 2/antioxidant responsive element (Nrf2/ARE) small molecule agonists: luciferase reporter gene qHTS assay in human keratinocytes (AID 1919969; note: nearly all actives have a fitted effect of over 35% in size; note: potency is the fitted concentration of half-maximal effect). (In general: Reporter assays use an easily measured gene product as a stand-in for the process of interest.)
The target of test [3] is Gonadotropin-releasing hormone receptor (Homo sapiens) (UniProt P30968). Description: Human gonadotropin-releasing hormone receptor (GnRHR) small molecule agonists, calcium flux assay in GnRHR-HEK293 cells (AID 1920063). Note: nearly all actives have a fitted effect of over 35% in size. The essentials:
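Calcium flux, agonist mode, human GnRHR stably integrated in HEK293; dye 1 h at 37 C before compound; Ex/Em=480/540 kinetic read, 3 min; 15 concentrations, triplicate.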

Test [4] addresses KiSS-1 receptor (Homo sapiens) (UniProt Q969F8). As to the kind of experiment: Human kisspeptin (KISS1R) small molecule agonists, calcium flux assay in KISS1R-HEK293 cells (AID 1920064; active = well fitted curve in the direction sought with a large enough effect in the repeat runs; an effect the other way counts as inactive or inconclusive). The essentials:
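Triplicate 15-concentration series were applied to dye-loaded human KISS1R HEK293 cells, and agonist-evoked calcium fluorescence was captured for 3 min.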
For orientation: A change in cytosolic calcium serves as a functional read-out for many receptors and channels.

A short description of test [5]: G protein-coupled receptor (GPCR) small molecule agonists, calcium flux assay: HEK293 wild type cell line counter screen (AID 1920065). The gist of the method:
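Non-specific calcium responders were flagged by adding DMSO-dissolved compounds to dye-loaded cells and reading 480/540 nm fluorescence each second for 3 min; ATP served as positive control.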

Test [6] can be described thus: p53 small molecule agonists, cell-based qHTS assay with human liver microsomes (AID 1963577). The essentials: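 Cells carrying a p53-responsive bla reporter were rested 5 h (37 C, 5% CO2) before compound transfer. Human liver microsomes plus NADPH, 0.5 mg/mL final apiece, supplied metabolism during the 16 h 37 C exposure.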
A short description of test [7]: p53 small molecule agonists, cell-based qHTS assay with rat liver microsomes (AID 1963578). The essentials:
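Fluorescence from a beta-lactamase reporter under a p53 response element was measured after cells had been incubated 16 h at 37 C with test compound and rat liver microsomes plus NADPH (0.5 mg/mL final each).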
For orientation: qHTS replaces the single test concentration by a dilution series.

Test [8] is described as follows: p53 small molecule agonists, cell-based qHTS assay with human liver microsomes: qHTS cell viability counter screen (AID 1963579). Note: nearly all actives have a fitted effect of over 45% in size. The essentials:
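Seed p53RE-bla cells at 4,000 per well; incubate 5 h at 37 C; add compound, human liver microsomes and NADPH; incubate 16 h at 37 C; add CellTiter-Glo; after 30 min at room temperature, read luminescence.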

Test [9] can be described thus: p53 small molecule agonists, cell-based qHTS assay with rat liver microsomes: qHTS cell viability counter screen (AID 1963580). Note: nearly all actives have a fitted effect of over 45% in size. The essentials:
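After the beta-lactamase ratio was read, CellTiter-Glo was added to the same wells and luminescence measured at 30 min; cells had been treated 16 h at 37 C with compounds, rat liver microsomes and NADPH (0.5 mg/mL final each).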

Test [10] is described as follows: p53 small molecule agonists, cell-based qHTS assay: qHTS cell viability counter screen (AID 1963581). Note: nearly all actives have a fitted effect of over 45% in size. The essentials: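 Multiplexed with the reporter read, a CellTiter-Glo step (30 min, room temperature) gauges ATP-based viability of HCT-116 p53RE-bla cells after 16 h compound incubation at 37 C.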
Test [11] in a line: p53 small molecule agonists, cell-based qHTS assay (AID 1963582; active = well fitted activation curve with a large enough effect in the signal ratio in the repeat runs, not every such curve was filed as active; the % refers to the signal ratio). The gist of the method:
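Beta-lactamase reporter cells (p53RE-bla) treated with compounds for 16 h at 37 C; FRET substrate, 2 h, room temperature; fluorescence intensity.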

In test [12] the target is 5-hydroxytryptamine receptor 2A (Homo sapiens) (UniProt P28223). As to the kind of experiment: 5-hydroxytryptamine receptor 2A (HTR2A) small molecule antagonists, cell-based qHTS assay (AID 1963586). Note: nearly all actives have a fitted effect of over 45% in size. The essentials:
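CHO cells stably expressing human HTR2A were plated for 18 h at 37 C, then loaded with calcium dye for 1 h. Compounds were preincubated 5 min at room temperature before DOI (4 nM solution) was added. Kinetic fluorescence was read for 3 min.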

For test [13] the target is unchanged. As to the kind of experiment: 5-hydroxytryptamine receptor 2A (HTR2A) small molecule agonists, cell-based qHTS assay (AID 1963587). Note: nearly all actives have a fitted effect of over 30% in size. The gist of the method:
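CHO cells stably expressing human HTR2A, plated 18 h, loaded with calcium dye 1 h at 37 C. Agonist mode: compounds added and intracellular calcium fluorescence recorded kinetically for 2 min at 1 sec intervals.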

The target of test [14] is Muscarinic acetylcholine receptor M1 (Homo sapiens) (UniProt P11229). As to the kind of experiment: Cholinergic receptor muscarinic 1 (CHRM1) small molecule antagonists, cell-based qHTS assay (AID 1963588). Note: nearly all actives have a fitted effect of over 40% in size. The gist of the method:
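Compounds were tested at 15 concentrations in three independent runs. Dye-loaded CHRM1-CHO cells were exposed 5 min at room temperature before stimulation by acetylcholine added at 50nM. Intracellular calcium was read kinetically on FDSS for 3 min.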

For test [15] the target is unchanged. Description: Cholinergic receptor muscarinic 1 (CHRM1) small molecule agonists, cell-based qHTS assay (AID 1963589). Note: nearly all actives have a fitted effect of over 35% in size. The gist of the method:
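qHTS, 15-point titration, 3 independent runs: compounds pin-transferred onto dye-loaded CHRM1-CHO cells (human M1), calcium fluorescence followed every second to detect agonism.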

Test [16] is described as follows: cAMP Responsive Elements (CRE) small molecule agonists, cell-based qHTS assay (AID 1963590). The gist of the method: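 Quantitative HTS for CRE agonists: HEK 293T CRE-bla cells, overnight plating, 3 h compound incubation at 37 C/5% CO2, then 2 h room-temperature LiveBLAzer B/G FRET substrate loading.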
Test [17] in a line: cAMP Responsive Elements (CRE) small molecule antagonists, cell-based qHTS assay (AID 1963591; active = well fitted inhibition curve with a large enough effect in the signal ratio in the repeat runs, not every such curve was filed as active; the % refers to the signal ratio). The gist of the method: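 Fluorescence intensity from cleaved LiveBLAzer B/G substrate (2 h, room temperature) quantified CRE-bla activity in HEK 293T cells exposed 3 h to compound with 0.25 uM final NKH477.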
The target in test [18] is Beta-2 adrenergic receptor (Homo sapiens) (UniProt P07550). Description: Adrenergic beta2 receptor (ADRB2) small molecule antagonists, cell-based qHTS assay (AID 1963592). Note: series mostly up to about 92 µM; nearly all actives have a fitted effect of over 50% in size. The essentials:
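Assay format: CHO-ADRB2 cells, 18-20hr seeding at 37C/5% CO2, then compound plus 1nM isoproterenol agonist mix for 0.5hr RT. Homogeneous time-resolved fluorescence cAMP detection after 1hr, expressed as 665/615 nm ratio.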

Test [19] has as its target D(2) dopamine receptor (Homo sapiens) (UniProt P14416). Description: Dopamine D2 receptor (DRD2) small molecule agonists, cell-based qHTS assay (AID 1963594). Note: nearly all actives have a fitted effect of over 35% in size. The gist of the method: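 HEK293 cells stably expressing human DRD2, pre-treated with PDE inhibitor Ro20-1724 (0.1 mM final) and compound 10 min at room temperature, then stimulated with NKH477 (200nM […]) for 30 min. cAMP read by HTRF (665/620 nm).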

The target is the same in test [20]. Description: Dopamine D2 receptor (DRD2) small molecule antagonists, cell-based qHTS assay (AID 1963595; active = well fitted inhibition curve with a large enough effect in the signal ratio in the repeat runs, with a control signal flat; the % refers to the signal ratio). The gist of the method:
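Readout: HTRF cAMP, cAMP-d2 competing with cellular cAMP for anti-cAMP cryptate, read after 1 h. Cells: DRD2-HEK293. Conditions: 0.1 mM Ro20-1724, 12 nM quinpirole, 200 nM NKH477, 30 min RT.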

Molecules are shown by their SMILES. Records with an inconclusive call do not appear. Calls of active or inactive are those of the source. Unless noted, calls come from the whole dose curve.

Chain of 5-hydroxytryptamine receptor 2A (Homo sapiens) (P28223 whole entry, looked up): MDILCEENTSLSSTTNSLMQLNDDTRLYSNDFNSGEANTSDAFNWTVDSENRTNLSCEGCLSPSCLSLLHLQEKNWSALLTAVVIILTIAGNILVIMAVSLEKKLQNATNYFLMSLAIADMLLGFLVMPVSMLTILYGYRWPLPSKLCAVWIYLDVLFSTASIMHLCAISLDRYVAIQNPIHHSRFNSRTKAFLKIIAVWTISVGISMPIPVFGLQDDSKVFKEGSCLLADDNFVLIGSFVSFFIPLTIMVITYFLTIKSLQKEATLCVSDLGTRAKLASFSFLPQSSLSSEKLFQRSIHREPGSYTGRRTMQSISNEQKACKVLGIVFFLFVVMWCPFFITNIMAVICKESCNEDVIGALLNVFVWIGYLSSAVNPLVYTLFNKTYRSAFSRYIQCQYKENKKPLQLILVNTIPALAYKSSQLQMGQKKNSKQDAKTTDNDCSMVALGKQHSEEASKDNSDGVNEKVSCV
Chain of KiSS-1 receptor (Homo sapiens) (Q969F8 whole entry, looked up): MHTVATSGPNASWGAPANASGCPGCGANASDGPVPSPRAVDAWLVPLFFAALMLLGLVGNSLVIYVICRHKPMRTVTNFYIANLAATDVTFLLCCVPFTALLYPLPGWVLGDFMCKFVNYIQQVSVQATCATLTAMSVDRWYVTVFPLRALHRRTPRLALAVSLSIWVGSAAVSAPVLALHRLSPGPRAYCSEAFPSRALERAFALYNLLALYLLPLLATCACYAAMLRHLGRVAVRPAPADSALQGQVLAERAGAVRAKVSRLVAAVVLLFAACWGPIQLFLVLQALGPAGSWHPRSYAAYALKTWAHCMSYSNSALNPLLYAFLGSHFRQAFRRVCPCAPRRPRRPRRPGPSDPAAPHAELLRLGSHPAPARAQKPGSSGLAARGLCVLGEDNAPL
Chain of Gonadotropin-releasing hormone receptor (Homo sapiens) (P30968 whole entry, looked up): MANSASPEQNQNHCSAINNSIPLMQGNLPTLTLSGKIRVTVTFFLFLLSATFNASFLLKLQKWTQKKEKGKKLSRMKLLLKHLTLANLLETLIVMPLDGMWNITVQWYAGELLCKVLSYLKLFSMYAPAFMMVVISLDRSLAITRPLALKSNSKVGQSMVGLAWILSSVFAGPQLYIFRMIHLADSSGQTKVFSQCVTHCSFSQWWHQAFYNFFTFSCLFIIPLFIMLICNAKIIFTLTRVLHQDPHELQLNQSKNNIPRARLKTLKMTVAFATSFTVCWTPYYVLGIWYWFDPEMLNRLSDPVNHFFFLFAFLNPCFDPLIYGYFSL
Chain of Beta-2 adrenergic receptor (Homo sapiens) (P07550 whole entry, looked up): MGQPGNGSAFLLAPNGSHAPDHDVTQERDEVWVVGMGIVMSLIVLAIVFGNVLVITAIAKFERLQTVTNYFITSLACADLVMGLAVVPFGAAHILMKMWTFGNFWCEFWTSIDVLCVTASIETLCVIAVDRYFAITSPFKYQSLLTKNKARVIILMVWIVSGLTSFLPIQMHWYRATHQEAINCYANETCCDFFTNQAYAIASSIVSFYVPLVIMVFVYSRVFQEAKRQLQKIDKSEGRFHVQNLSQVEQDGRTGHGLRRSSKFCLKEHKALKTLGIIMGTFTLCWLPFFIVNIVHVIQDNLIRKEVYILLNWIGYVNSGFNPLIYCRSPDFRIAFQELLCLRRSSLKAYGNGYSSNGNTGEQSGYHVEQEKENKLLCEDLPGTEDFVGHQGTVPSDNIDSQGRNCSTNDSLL
Chain of Muscarinic acetylcholine receptor M1 (Homo sapiens) (P11229 whole entry, looked up): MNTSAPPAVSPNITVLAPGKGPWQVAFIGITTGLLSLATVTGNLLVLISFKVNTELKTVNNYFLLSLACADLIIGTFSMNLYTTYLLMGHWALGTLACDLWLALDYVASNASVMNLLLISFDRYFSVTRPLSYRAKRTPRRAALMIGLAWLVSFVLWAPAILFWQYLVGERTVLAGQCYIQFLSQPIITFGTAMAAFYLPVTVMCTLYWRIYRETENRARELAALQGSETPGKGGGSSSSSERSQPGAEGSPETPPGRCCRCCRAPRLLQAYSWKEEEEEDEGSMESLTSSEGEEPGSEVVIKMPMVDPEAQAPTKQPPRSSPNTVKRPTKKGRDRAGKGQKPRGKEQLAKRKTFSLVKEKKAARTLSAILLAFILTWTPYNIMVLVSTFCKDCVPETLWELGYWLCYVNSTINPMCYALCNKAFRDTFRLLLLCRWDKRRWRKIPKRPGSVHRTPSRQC
Chain of D(2) dopamine receptor (Homo sapiens) (P14416 whole entry, looked up): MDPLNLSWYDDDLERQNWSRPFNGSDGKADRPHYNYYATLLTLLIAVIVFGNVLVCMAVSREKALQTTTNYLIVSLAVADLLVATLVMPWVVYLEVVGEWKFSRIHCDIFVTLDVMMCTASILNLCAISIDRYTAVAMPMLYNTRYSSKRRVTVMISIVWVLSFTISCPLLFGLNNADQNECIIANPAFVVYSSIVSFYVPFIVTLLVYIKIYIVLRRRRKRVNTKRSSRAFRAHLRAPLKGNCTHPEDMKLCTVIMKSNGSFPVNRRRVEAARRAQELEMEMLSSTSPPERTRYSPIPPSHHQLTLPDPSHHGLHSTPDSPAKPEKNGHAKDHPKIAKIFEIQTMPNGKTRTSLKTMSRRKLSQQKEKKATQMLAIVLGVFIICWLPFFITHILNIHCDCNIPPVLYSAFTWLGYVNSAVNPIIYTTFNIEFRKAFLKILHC

Regarding `CC(C)=CC1C(C(=O)OCc2cccc(Oc3ccccc3)c2)C1(C)C` (centres undefined), the Potency result in test [1], in [2], in test [3], in test [4], in test [5] and in test [6] was “inactive” in each case. The Potency entry in [7], in test [8], in [9], in test [10], in [11] and in test [12] was “inactive” each time. In addition, the Potency result in test [13], in test [14], in test [15], in test [16], in test [17] and in test [18] was “inactive” throughout. Also, the Potency result in test [19] and in [20] was “inactive” in each case.
With `O=C(Cl)OCc1ccccc1`, the Potency entry in test [1], in [2], in [3], in test [4], in [5] and in test [6] was “inactive” in each case. Moreover, the Potency result in test [7], in test [8], in [9], in test [10], in test [11] and in test [12] was “inactive” throughout. Also, the Potency entry in test [13], in test [14], in test [15], in test [16], in [17] and in test [18] was “inactive” throughout. For the same compound, the Potency result in test [20] is “inactive”.
As to `c1ccc(NNc2ccccc2)cc1`, the Potency result in test [1], in test [3], in [4], in test [5], in [6] and in test [7] was “inactive” in each case. Moreover, the Potency result in [8], in test [9], in test [10], in test [11], in test [12] and in test [13] was “inactive” in each case. Besides, the Potency entry in test [14], in test [15], in test [16], in test [17], in test [18] and in test [19] was “inactive” each time. The Potency entry in test [20] was “inactive”. Moreover, the Potency in test [2] is 55 µM (active).
As for `CC(C)(C)C(=O)CCl`, the Potency result in test [1], in test [2], in test [3], in [4], in test [5] and in test [6] was “inactive” in each case. Also, the Potency result in [7], in [8], in test [9], in [10], in [11] and in [12] was “inactive” in each case. Moreover, the Potency entry in test [13], in [14], in test [15], in [16], in [17] and in [18] was “inactive” in each case. For the same compound, the Potency entry in [19] and in [20] was “inactive” in each case.
As to `N#CCCCl`, the Potency entry in test [1], in test [2], in [3], in [4], in [5] and in [6] was “inactive” throughout. For the same compound, the Potency entry in [7], in test [8], in [9], in test [10], in [11] and in [12] was “inactive” each time. Also, the Potency result in [13], in [14], in test [15], in test [16], in test [17] and in test [18] was “inactive” in each case. Further, the Potency entry in test [19] and in [20] was “inactive” throughout.
In the case of `CCOC(=O)c1cncn1C(C)c1ccccc1` (centres undefined), the Potency result in [1], in test [2], in test [3], in test [4], in test [5] and in test [6] was “inactive” in each case. The Potency entry in [7], in test [8], in test [9], in test [10], in test [11] and in test [12] was “inactive” throughout. Besides, the Potency result in test [13], in test [14], in test [15], in [16], in test [17] and in test [18] was “inactive” each time. The Potency result in test [19] and in [20] was “inactive” throughout.
Turning to `C=C(C)C(=O)OCC(CC)CCCC` (centres undefined), the Potency result in [1], in [2], in test [3], in [4], in [5] and in test [6] was “inactive” throughout. The Potency entry in [7], in test [8], in test [9], in [10], in test [11] and in test [12] was “inactive” each time. For the same compound, the Potency result in test [13], in [14], in test [15], in [16], in [17] and in [18] was “inactive” throughout. In addition, the Potency result in test [19] and in test [20] was “inactive” each time.
